Experimental data taken from PubChem BioAssay AID2796 (The Scripps Research Institute Molecular Screening Center, 2010).
Screen size: about 320,000 compounds; about 8,000 (2.5%) were called active. No stated cut-off is given here; in the data, active means activation above about 47%; inactive means the rest. Many of the other results were omitted from the sample, so actives are more common in it than they were.

molecular target: Aryl hydrocarbon receptor (Homo sapiens) (UniProt P35869); assay: AHR activators, primary screen, cell-based, luminescence, luciferase reporter, human (AID 2796); conditions: AHR-responsive luciferase reporter cells, at 5 µM, stronger effect = higher value;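 further: 0% = vehicle wells and 100% = reference agonist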
Sequence (P35869 whole entry, looked up): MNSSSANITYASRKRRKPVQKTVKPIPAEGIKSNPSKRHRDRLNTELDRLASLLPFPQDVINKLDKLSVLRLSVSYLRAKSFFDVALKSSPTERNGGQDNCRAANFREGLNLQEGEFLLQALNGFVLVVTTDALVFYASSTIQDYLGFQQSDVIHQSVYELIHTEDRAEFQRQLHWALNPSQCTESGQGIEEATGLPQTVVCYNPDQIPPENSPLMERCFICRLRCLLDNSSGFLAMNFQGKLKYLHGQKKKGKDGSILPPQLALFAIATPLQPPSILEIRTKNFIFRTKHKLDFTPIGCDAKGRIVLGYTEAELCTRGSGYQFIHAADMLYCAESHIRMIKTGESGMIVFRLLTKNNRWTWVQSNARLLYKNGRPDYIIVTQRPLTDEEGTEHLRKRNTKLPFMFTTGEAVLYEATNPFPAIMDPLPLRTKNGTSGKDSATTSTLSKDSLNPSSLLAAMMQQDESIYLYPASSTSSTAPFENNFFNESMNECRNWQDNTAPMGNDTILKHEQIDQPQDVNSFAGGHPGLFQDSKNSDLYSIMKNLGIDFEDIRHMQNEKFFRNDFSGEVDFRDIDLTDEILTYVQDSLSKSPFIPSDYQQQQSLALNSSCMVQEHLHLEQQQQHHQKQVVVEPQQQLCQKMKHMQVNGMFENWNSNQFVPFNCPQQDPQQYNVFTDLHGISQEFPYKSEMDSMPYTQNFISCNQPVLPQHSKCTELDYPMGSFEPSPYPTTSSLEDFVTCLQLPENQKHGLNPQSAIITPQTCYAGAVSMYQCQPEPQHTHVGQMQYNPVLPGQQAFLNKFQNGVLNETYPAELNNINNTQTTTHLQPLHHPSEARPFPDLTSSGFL

Structure (SMILES) | activation
O=C(Nc1cccc(S(=O)(=O)N2CCCCC2)c1)c1cncc(Br)c1 | 17.9% (inactive)
CCNC(=O)c1sccc1-n1cccc1 | 0.75% (inactive)
O=C(Nc1ccc2oc(-c3ccc4ccccc4c3)nc2c1)c1cccs1 | 33.5% (inactive)
O=C(N/N=C\c1cccc(Br)c1)c1ccccc1-n1cccc1 | 64.9% (active)
Cc1c(CN2CCC(CO)(CCOc3ccccc3)CC2)[nH]c2ccc(Cl)cc12 | 6.78% (inactive)
COc1ccc(OC)c(CNC(=O)CCc2nc(-c3cccs3)no2)c1 | 61.3% (active)
N#CC(=C1CCCC1)c1nc(-c2ccc(Cl)cc2)cs1 | 4.95% (inactive)
COC(=O)c1ccc([C@@H](O)[C@H](C)C(=O)CC(=O)OC(C)(C)C)cc1 | 1.52% (inactive)
CCn1nc(C)c(/C=N/NC(=O)Cc2ccc(Cl)cc2)c1C | 56.2% (active)
CCCNC(=O)c1cnc(-c2ccccc2)nc1-c1ccccc1 | 3.22% (inactive)
Cc1cc(NC(=O)CCC(=O)N(CC(=O)NCC2CCCO2)c2ccccc2)no1 (configuration not stated) | -0.82% (inactive)
CCOC(=O)c1cc(C#N)c(N2CCCCC2)nc1-c1ccccc1 | 13.2% (inactive)
COc1cc(OC)cc(C(=O)NCC(=O)N2CCCCCCC2)c1 | 17.3% (inactive)
O=C(CN1CCN(c2ccc(Cl)cc2)CC1)NCc1cccs1 | -1.24% (inactive)
Fc1ccc(/C=N/Nc2nc(-c3cccnc3)nc3ccccc23)cc1 | 69.7% (active)
COc1ccc(/C=C/c2noc(-c3ccccc3OC(C)=O)n2)cc1 | 2.04% (inactive)
CCC(=O)/C=C1\Sc2ccccc2N1CC | 47.6% (active)
O=C(c1ccc2c(c1)OCO2)N1CCOCC1 | 0.36% (inactive)
c1ccc(-c2cn3c(n2)CCc2ccc4cccnc4c2-3)cc1 | 64% (active)
O=[N+]([O-])c1cc(S(=O)(=O)NCCc2ccccn2)ccc1Cl | -0.28% (inactive)
CN1CCN(C(CNS(=O)(=O)c2cccs2)c2cccnc2)CC1 (configuration not stated) | 0.06% (inactive)

Structure (SMILES) | activation
CCN(c1ccccc1)S(=O)(=O)c1ccc(C(=O)Nc2ccccc2OC)cc1 | 1.62% (inactive)
Cc1cc(N2CCOCC2)nc(-c2ccc(Br)cc2)n1 | 86.8% (active)
CCn1c(=O)c([N+](=O)[O-])c(NCc2ccc3c(c2)OCO3)c2ccccc21 | 47.1% (active)
N/C(=N\OS(=O)(=O)c1cccc([N+](=O)[O-])c1)c1ccncc1 | 0.65% (inactive)
COc1cc(NC(=O)c2ccc3c(c2)OCO3)ccc1NC(=O)c1cccs1 | 12.8% (inactive)
COc1ccc(Nc2nnc(C)c3ccccc23)cc1 | 102% (active)
COc1ccc(C)cc1NC(=O)c1ccc(-c2ccc(C(C)=O)cc2)o1 | 40.5% (inactive)
COc1ccc(CNC(=O)COC(=O)C(CCSC)N2C(=O)c3ccccc3C2=O)cc1 (configuration not stated) | -0.44% (inactive)
COc1cccc(CC(=O)Nc2ccc(-c3csc(C)n3)cc2)c1 | -4.95% (inactive)
C/C(=N\NC(=O)c1cccc([N+](=O)[O-])c1)c1cccnc1 | 43% (inactive)
COc1ccccc1NC(=O)C(C)OC(=O)c1ccc(-n2cnnn2)cc1 (configuration not stated) | -0.41% (inactive)
Cc1nc2c(ncn2-c2ccccc2)c(=O)n1NC(=O)CN1CCCC1 | 0.17% (inactive)
COc1ccc(-c2cc(C(=O)NCCCn3ccnc3)no2)cc1 | 15.1% (inactive)
CCCNC(=O)N1CCC(c2ccc3c(c2)OCO3)CC1 | 1.31% (inactive)
Cc1ccc(NC(=O)Nc2cccnc2)cc1 | 83.7% (active)
Cc1cc(Br)ccc1NC(=O)c1cnc(N2CCN(c3ccccn3)CC2)c2ccccc12 | 20.2% (inactive)
CC1(C)C(C=C(Cl)Cl)C1C(=O)NC(O)C(=O)c1ccccc1 (configuration not stated) | -1.26% (inactive)
Cc1cc(C)nc(Nc2ncn[nH]2)n1 | 2.66% (inactive)
CC(=O)c1ccc(NC(=O)Nc2ccc([N+](=O)[O-])cc2C)cc1 | -4.23% (inactive)
Cc1ccc(OCc2n[nH]c(=S)n2-c2ccccc2)cc1 | 2.23% (inactive)
CC(C)(C)C(=O)Cn1c(NCCO)nc2ccccc21 | -1.23% (inactive)

Structure (SMILES) | activation
COc1ccc(CCNC(=O)c2ccc(CS(=O)(=O)c3ccc(Br)cc3)o2)cc1OC | 2.36% (inactive)
Cc1cccc(C(=O)N2CCN(S(=O)(=O)N3CCCCC3)CC2)c1 | 0.85% (inactive)
CCc1ccc(-c2cc(C(=O)NN3CCN(C)CC3)c3ccccc3n2)cc1 | 30.5% (inactive)
CCc1noc(C)c1C(=O)Nc1nc2ccc(OC)cc2s1 | 1.93% (inactive)
O=S(=O)(Nc1cc(S(=O)(=O)N2CCOCC2)ccc1N1CCCC1)c1cccs1 | 1.52% (inactive)
Nc1c(NCCc2ccccc2)c2ccccc2oc1=O | 67.9% (active)
CCn1c2ccccc2c2cc(NC(=S)N3CCOCC3)ccc21 | 46% (inactive)
CCCOc1ccc(Cc2c(Cl)nc(SC)nc2NC)cc1 | 2.63% (inactive)
COc1ccc(C(=O)NCC(=O)N/N=C/c2ccc([N+](=O)[O-])s2)cc1OC | -1.7% (inactive)
CCOC(=O)C1=C(C)N=C2c3ccccc3C(=O)C2C1c1ccc(Br)cc1 (configuration not stated) | 3.41% (inactive)
COc1cccc(-c2cc(C(=O)N3CCN(c4ccccc4OC)CC3)no2)c1 | 2.67% (inactive)
Cc1cc(O)c(Sc2ccccc2)c(=O)o1 | 0.97% (inactive)
Cc1cccc(C)c1NC(=O)C1(C)c2cccc[n+]2CC(=O)N1Cc1cccs1 (configuration not stated) | 1.93% (inactive)
Cc1ccccc1CN1CCC(C(=O)Nc2ccc(Oc3cccnc3)cc2)CC1 | 1.47% (inactive)
NC(=O)C1=C[C@H](c2csc3ccccc23)C[C@H](OCc2ccc(CO)cc2)O1 | 0.39% (inactive)
Cc1nc2sc(C(=O)c3ccccc3)c(N)c2c2c1CCCC2 | 85.3% (active)
CC1CCc2c(c3ccccc3[nH]c2=O)O1 (configuration not stated) | 45.7% (inactive)
COc1ccccc1CN1CC(C(=O)NCCc2cn[nH]c2)CCC1=O (configuration not stated) | 2.31% (inactive)
N#Cc1nc(-c2cccc3ccccc23)oc1N | -2.82% (inactive)
COCCN(CCOC)S(=O)(=O)c1ccc(/C(O)=C(\C#N)c2nc3ccccc3[nH]2)cc1 | 6.43% (inactive)
